PubChem BioAssay (NCI)
Values joined by “and” are separate entries in the source; they are usually repeats but may differ in a detail not shown here. Identical values can stand only once. The panel holds about 79,000 compounds, 15% with a hit somewhere; the sample as a whole holds those more often. Active and inactive are the calls of the source. No stated cut-off is given here; in the data, active means growth inhibition above about 70%; inactive means the rest.

assay: NCI Yeast Anticancer Drug Screen. Data for the sgs1 mgt1 strain (AID 161);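 further: 0% = growth of cultures given vehicle only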; settings: S. cerevisiae sgs1 mgt1 strain, at 5.0 µM (retest, dose inferred, filed as 0.5), active compounds read high
In short: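 Growth of a repair-deficient yeast mutant was monitored after compound treatment and expressed as inhibition relative to vehicle-treated cultures.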

**Q.** Which growth inhibition does the source give for `c1ccc(NC2=NCCN2)nc1` here?
**A.** 11% (inactive)

**Q.** With `C[CH2][Sn]([CH2]C)([CH2]C)[O]C(=O)CO` as the compound, how does the growth inhibition read?
**A.** 17% (inactive)

**Q.** With `CC12CCC(O)CC1CCC1C2CCC2(C)C1CC1CC(=O)OC12` (centres undefined) as the compound, how does the growth inhibition read?
**A.** 83% (active)

**Q.** With `Nc1ccc(N=Nc2ccccc2)cc1` as the compound, how does the growth inhibition read?
**A.** 1% (inactive)

**Q.** With `C[n+]1c(/C=C/c2ccc(O)c3ncccc23)[se]c2ccccc21` as the compound, how does the growth inhibition read?
**A.** 24% (inactive)

**Q.** For `COC(=O)C1=C(C)N2CCSC2(C)C(C(=O)OC)C1c1cccc(Cl)c1` (centres undefined), which growth inhibition is on record?
**A.** 0% (inactive)

**Q.** For `O=[N+]([O-])/C=C/c1ccccc1`, which growth inhibition is on record?
**A.** 62% (inactive)

**Q.** For `CC12CCC(O)CC1CCC1C2CCC2(C)C(C(=O)CC(O)C(F)(F)F)CCC12` (centres undefined), which growth inhibition is on record?
**A.** -9% (inactive)

**Q.** For `CC(C)NCC(O)c1ccc(O)c(O)c1.[Pt].c1ccc([PH+](c2ccccc2)c2ccccc2)cc1.c1ccc([PH+](c2ccccc2)c2ccccc2)cc1`, which growth inhibition is on record?
**A.** -8% (inactive)

**Q.** For `CCOC(=O)/C(=C\c1ccc(C(=O)OC)cc1)[Se]c1ccccc1`, which growth inhibition is on record?
**A.** -3% (inactive)

**Q.** With `CC/C(=C/c1ccc2c(c1)OCO2)[N+](=O)[O-]` as the compound, how does the growth inhibition read?
**A.** 68% (inactive)

**Q.** With `CCOC(=O)C1=C(C)NC(=O)NC1c1ccc(N(CCCl)CCCl)cc1Cl` (centres undefined) as the compound, how does the growth inhibition read?
**A.** -3% (inactive)

**Q.** Which growth inhibition does the source give for `S=C(S)N1CCOCC1` here?
**A.** 37% (inactive)

**Q.** Which growth inhibition does the source give for `CCOC(=O)c1ccccc1N` here?
**A.** -10% (inactive)

**Q.** With `C[n+]1c(/C=C/c2ccc(O)c(O)c2)[se]c2ccccc21` as the compound, how does the growth inhibition read?
**A.** 48% (inactive)

**Q.** Which growth inhibition does the source give for `CS(=O)(=O)[O-].CS(=O)(=O)[O-].NC1CCCCC1N.[Pt+4]` (centres undefined) here?
**A.** 100% (active)

**Q.** With `COc1ccc2c(c1O)-c1cccc3c1[C@@H](C2)N(CCCl)CC3` as the compound, how does the growth inhibition read?
**A.** 28% (inactive)

**Q.** With `COC(=O)CC1(C(=O)O)CC2(Cl)C(Cl)=C(Cl)C1(Cl)C2(Cl)Cl` (centres undefined) as the compound, how does the growth inhibition read?
**A.** 6% (inactive)

**Q.** With `CCCCN(C)CC(C(C)=O)C(c1ccccc1)c1c(O)c2ccccc2oc1=O` (centres undefined) as the compound, how does the growth inhibition read?
**A.** 11% (inactive)

**Q.** Which growth inhibition does the source give for `O=[n+]1c2ccccc2n([O-])c2ccccc21.[Cl][Ni][Cl]` here?
**A.** 89% (active)

**Q.** Which growth inhibition does the source give for `COc1ccc(C(Cc2ccc(Cl)c(Cl)c2)NCCO)cc1` (centres undefined) here?
**A.** -35% (inactive)

**Q.** With `O=C(N/N=C/c1cc(Cl)cc(Cl)c1[O-])c1ccccc1O.O=C(N/N=C/c1cc(Cl)cc(Cl)c1[O-])c1ccccc1O.[Zn+2]` as the compound, how does the growth inhibition read?
**A.** 96% (active)

**Q.** Which growth inhibition does the source give for `Oc1ccc(Cl)cc1Sc1cc(Cl)ccc1O` here?
**A.** 96% (active) and 98% (active) and 88% (active)

**Q.** With `O=S(=O)([O-])[O-].[OH3+].[OH3+].[OH3+].[Ru+2].c1ccccc1` as the compound, how does the growth inhibition read?
**A.** -15% (inactive)

**Q.** Which growth inhibition does the source give for `CCCCCC(Cn1ccnc1)c1ccc(Cl)cc1Cl` (centres undefined) here?
**A.** 69% (inactive)

**Q.** Which growth inhibition does the source give for `CC1=C(CO)C(=O)OC(C(C)C2CCC3C4CC5OC56C(O)C(N5CC5)=CC(=O)C6(C)C4CCC23C)C1` (centres undefined) here?
**A.** -2% (inactive)

**Q.** With `CCCC[CH2][Sn]([CH2]CCCC)[CH2]CCCC.CCCC[CH2][Sn]([CH2]CCCC)[CH2]CCCC` as the compound, how does the growth inhibition read?
**A.** 67% (inactive)

**Q.** Which growth inhibition does the source give for `CCC[CH2][Sn]1([CH2]CCC)[O]C(=O)C(C(C)C)N=Cc2ccccc2[O]1` (centres undefined) here?
**A.** 12% (inactive)

**Q.** For `Oc1c(Cl)cc(-c2cc(Cl)c(O)c(Cl)c2)cc1Cl`, which growth inhibition is on record?
**A.** 89% (active)

**Q.** For `CC(=O)Nc1ccc(/C=N/N=C(/N)N[N+](=O)[O-])cc1`, which growth inhibition is on record?
**A.** -5% (inactive)

**Q.** Which growth inhibition does the source give for `CC(Br)c1ccccc1` (centres undefined) here?
**A.** 2% (inactive)

**Q.** For `C[Si]1(C)CCCCC2(C1)C(=O)NC(=O)NC2=O`, which growth inhibition is on record?
**A.** -1% (inactive)

**Q.** With `CCCCCCCCCCCCCCCc1cccc(O)c1O` as the compound, how does the growth inhibition read?
**A.** -1% (inactive)

**Q.** With `CC1(C)OC2OC3C(CN(CCCl)Cc4ccccc4)OC(c4ccccc4)OC3C2O1` (centres undefined) as the compound, how does the growth inhibition read?
**A.** -10% (inactive)

**Q.** With `FC(F)(F)c1nc2ccc(SSc3ccc4nc(C(F)(F)F)[nH]c4c3)cc2[nH]1` as the compound, how does the growth inhibition read?
**A.** -3% (inactive)

**Q.** For `O=[N+]([O-])c1csc([N+](=O)[O-])c1`, which growth inhibition is on record?
**A.** 95% (active)

**Q.** With `CCc1cc2c(cc1-c1csc(C/C(N)=N/O)n1)C(C)(C)CCC2(C)C` as the compound, how does the growth inhibition read?
**A.** 52% (inactive)

**Q.** With `CCCCCCCC[N+](CCCC)(CCCC)CCCC` (tested in a mixture with another compound) as the compound, how does the growth inhibition read?
**A.** 100% (active)

**Q.** For `CCC[CH2][Sn]([CH2]CCC)([S]C#N)[S]C#N`, which growth inhibition is on record?
**A.** 93% (active)
